# Pin1 inh: inhibitors of human Pin1; 390,000 tested, 0.009% active; Q13526; AID 504891; Potency, µM (doses to about 115 µM), for inactives: at the top dose activity, negative = inhibition, usual class: inhibitors; Pin1 FP peptide displacement, HiFluor488, 10 min; active = well fitted inhibition curve with a large enough effect in the polarisation, with a control signal flat, not every such curve was filed as active; inconclusive = small, poorly fitted or top-dose-only effect, or effect the other way, or a change in a side signal; inactive = no such curve, though single readings can be large or run the other way; the % refers to the polarisation; also: potency is read from the fitted curve at half-maximal effect
# Target sequence (Q13526 whole entry, looked up): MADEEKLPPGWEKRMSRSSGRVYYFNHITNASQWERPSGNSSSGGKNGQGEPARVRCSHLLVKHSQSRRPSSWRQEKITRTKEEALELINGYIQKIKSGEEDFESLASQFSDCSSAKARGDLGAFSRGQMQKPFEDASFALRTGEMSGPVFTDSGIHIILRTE
# GoLoco inh red: inhibitors of human Gai1-RGS12 GoLoco interaction (red fluorophore); Gai1:RGS12 GoLoco peptide FP, rhodamine, 10 min; Potency, µM (series often up to 61.6 µM), inactives show at the highest dose activity, negative = inhibition, usual class: inhibitors; P63096; 230,000 tested, 0.44% active; active = well fitted inhibition curve with a large enough effect, not every such curve was filed as active; inactive = no such curve, though single readings can be large or run the other way; also: potency is read from the fitted curve at half-maximal effect; nearly all actives have a fitted effect of over 30% in size
# PI5P4Ka inh: blocks human PI5P4K alpha kinase activity; PI5P4Kalpha enzyme, ADP-Glo luminescence, 60 min; active compounds read low; max response, %; 330,000 tested, 1.2% active; AID 652105; active = max response of -50% or lower; inconclusive = between -30% and -50%; inactive = -30% or higher; also: value at the top dose of about 77 µM
#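 Compounds were pin-transferred onto PI5P4Kalpha and substrate in HEPES pH 7.4 buffer with EGTA, CHAPS and 5% DMSO. ATP (5 microM final) started the reaction, which ran 60 minutes at room temperature before ADP-Glo detection.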
# KAT2A inh: inhibitors of human GCN5L2 histone acetyltransferase. GCN5L2 HAT assay, ThioGlo1 CoA-SH fluorescence. Potency, µM (doses to about 58.9 µM), without a hit: at the highest dose activity change, negative = inhibition, actives largely listed as inhibitors. 390,000 tested, 0.21% active. Q92830. AID 504327; also: potency is read from the fitted curve at half-maximal effect
#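 Free CoA generated was detected with ThioGlo1 (50uM) fluorescence at Ex340nm/Em540nm, read immediately and after 20 min at room temperature. Enzyme, 20 nM in HEPES pH 7.5 buffer, saw compounds 15 min before adding 75uM H3(1-25) peptide and 70uM acetyl-CoA.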
# Tb PGK inh: blocks T. brucei phosphoglycerate kinase; PGK/GAPDH coupled, Kinase-Glo luminescence, 60 min; Potency, µM (titrated, usually from 57.5 µM), for inactives: at the highest dose activity change, negative = inhibition, hits mostly inhibitors; 380,000 tested, 0.043% active; AID 602233; also: potency is read from the fitted curve at half-maximal effect; nearly all actives have a fitted effect of over 60% in size
# Target sequence (P07378 whole entry, looked up): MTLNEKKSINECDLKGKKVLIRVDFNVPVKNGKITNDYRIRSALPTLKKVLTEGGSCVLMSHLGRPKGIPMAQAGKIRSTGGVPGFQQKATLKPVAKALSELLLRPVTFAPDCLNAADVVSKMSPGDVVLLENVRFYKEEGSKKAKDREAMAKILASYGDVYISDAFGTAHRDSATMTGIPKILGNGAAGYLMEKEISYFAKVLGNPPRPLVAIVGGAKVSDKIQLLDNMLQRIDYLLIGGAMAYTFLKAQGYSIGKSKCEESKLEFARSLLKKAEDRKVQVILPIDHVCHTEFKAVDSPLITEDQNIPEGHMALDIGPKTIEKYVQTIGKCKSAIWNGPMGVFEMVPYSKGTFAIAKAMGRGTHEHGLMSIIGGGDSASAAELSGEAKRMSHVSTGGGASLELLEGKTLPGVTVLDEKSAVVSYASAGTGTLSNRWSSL
#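 Recombinant glycosomal PGK reaction used 1,3-bisphosphoglycerate generated in-well by GAPDH (100nM final) in 100mM TEA pH 7.6, 5mM MgCl2, 0.01% Tween-20. After 60 minutes at room temperature, ATP was read by Kinase-Glo Plus luminescence end-point.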
# PI4K2A inh: inhibitors of human PI4K2A. purified PI4K2A, ADP-Glo luminescence, 1 h; active compounds read low. AID 1346378. activity change, negative = inhibition, % at 76.9 µM. 420,000 tested, 0.13% active; in the data active = activity change below about -50%; inconclusive = mostly about -30% to -49%;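 also: -100% = wells without enzyme as full effect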
#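 In this quantitative HTS, ADP production by PI4K2A was quantified luminescently after 1 h at ambient temperature; 100 microM adenosine served as plate-quality control.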
# Starred values were filed as active, the others as inactive; i = inactive; ? = inconclusive; / = no result given; ! = not active in a repeat; [ ] = remark or other dose. Most compounds without a hit are left out; they make up all but 1.2% or so of the library. Unless noted, calls follow the shape of the dose curve; as a rule, active = well fitted curve in the direction sought with a large enough effect; inconclusive = small, poorly fitted or top-dose-only effect, or another doubt; inactive = no such curve, though single readings can be large; an effect the other way counts as inactive or inconclusive. Unless noted, % is scaled to controls: 0 for no effect and ±100 for the full control effect.
SMILES,Pin1 inh,GoLoco inh red,PI5P4Ka inh,KAT2A inh,Tb PGK inh,PI4K2A inh
COc1cc(/C=C2\SC(=O)N(c3ccc(O)cc3)C2=O)cc(OC)c1OC,3.7%,2.5%,-0.6,-5.7%,-2.6%,3.4
O=c1[nH]c(/C=C\c2ccc(O)c(Cl)c2)nc(O)c1[N+](=O)[O-],3.2%,/,-96.9*,7.6%,-0.8%,-7.0
COc1ccc(OC)c(S(=O)(=O)N2Cc3ccccc3CC2C(=O)Nc2ccc(C)cc2C)c1 (stereo unspecified),11.1%,/,/,-10.9%,/,0.1
COc1cccc(NC(=O)c2cc(-c3ccco3)nc3ccccc23)c1,40.7%,/,-26.6,/,-8.6%,-0.6
OC1(c2nc3ccccc3[nH]2)CCCCC1,6.1%,/,3.2,-4.1%,2.4%,-1.0
Cc1nn(C(C)C(=O)Nc2ccc(Cl)cn2)c(C)c1[N+](=O)[O-] (stereo unspecified),0.0%,0.0%,/,-16.0%,-3.8%,-0.4
O=c1ccsc2ccccc12,-1.2%,/,1.4,/,-8.0%,-2.2
Cc1ccc(-c2nn3c(C)nnc3s2)cc1NC(=O)c1ccc(-c2cccc(Cl)c2)o1,?,157.1%,-52.5*,-23.8%,-2.6%,-5.9
Cc1ccc(C(=O)NC(=S)Nc2ccc(N3CCN(C(=O)c4ccco4)CC3)cc2)cc1,-0.1%,/,-1.8,?,-1.1%,8.2
c1coc(-c2nn3c(-c4ccco4)nnc3s2)c1,1.2%,-9.1%,-62.1*,-6.6%,-16.2%,-5.4
O=C1C(=Cc2ccc(Br)o2)C(=O)c2ccccc21,3.01µM*,-9.6%,-85.5*,?,7.94µM*,-9.8
Oc1c(/C=C/C=C/C=Nc2ccccc2)sc(=S)n1Cc1ccccc1,36.9%,-96.7%,-79.3*,?,-14.6%,-8.5
COc1cccc(C=NNC(=O)CSc2nc3ccccc3[nH]2)c1O,/,/,/,/,/,1.4
Cc1cc(C)c2c(=O)n(CC(=O)NCCCN3CCOCC3)sc2n1,2.2%,31.6µM*,-100.9*,17.8µM*,i,-0.1
CC1C(=O)Nc2ccc(S(=O)(=O)Nc3ccccc3Br)cc2NC1=O (stereo unspecified),0.0%,/,-19.6,-21.1%,8.5%,-0.2
Cc1cc(S(=O)(=O)C(CNC(=O)COc2ccccc2)c2cccs2)ccc1F (stereo unspecified),-5.3%,/,/,7.8%,-0.8%,-3.5
CCOC(=O)c1cn(CC2CC2)c2cc(F)c(F)cc2c1=O,1.3%,6.2%,-2.1,-5.6%,2.4%,-0.5
O=C(O)C(c1ccccc1)N1C(=O)/C(=C\c2ccc(-c3ccccc3Cl)o2)SC1=S (stereo unspecified),?,/,?,?,11.2µM*,2.5
CCCCCN(C(=O)CCC(=O)OCC(=O)NCCc1ccccc1)c1c(N)n(CCCC)c(=O)[nH]c1=O,/,/,1.8,/,i,3.0
CCCCCc1c2c(cc(O)c1C(=O)O)OC(=O)c1cc(C(=O)CCCC)c(OC)cc1O2,/,2.8%,-24.4,?,-22.2%,-2.3
Cc1[nH]nc2c1C1(C(=O)Nc3ccc([N+](=O)[O-])cc31)C(C#N)=C(N)O2 (stereo unspecified),-4.3%,-1.6%,-56.3*,-9.7%,-3.3%,-6.1
COc1ccc(C(C(=O)NC(C)(C)C)n2c(=O)c(-c3ccco3)nc3ccccc32)cc1 (stereo unspecified),/,/,-25.0,/,/,-7.8
COc1ccc(/C=C/c2ccc(=O)n(Cc3ccccc3)n2)cc1,-25.4%,9.5%,-51.1*,-8.5%,i,3.3
O=C(O)c1cc(O)c2c(c1)[C@@H]([C@H]1c3cc(C(=O)O)cc(O)c3C(=O)c3c(O[C@@H]4O[C@H](CO)[C@@H](O)[C@H](O)[C@H]4O)cccc31)c1cccc(OC3O[C@H](CO)[C@@H](O)[C@H](O)[C@H]3O)c1C2=O (stereo partly specified),/,/,-88.8*,0.501µM*,?,-25.9
COc1cccc2c1C(=O)C=C(C)C2=O,-1.7%,5.6%,-4.7,-2.2%,2.7%,-10.8
SMILES,Pin1 inh,GoLoco inh red,PI5P4Ka inh,KAT2A inh,Tb PGK inh,PI4K2A inh
C[N+](C)(C)CCCCCC(=O)/C=N/O,0.7%,2.51µM*,-2.6,-10.1%,0.9%,-0.4
CCOC(=O)CSc1nc2sc(C(=O)O)c(C)c2c(=O)[nH]1,2.6%,-9.1%,-75.9*,-0.4%,-3.8%,-6.1
C/C(N)=C(/C#N)C(=O)CSc1nnc(Nc2c(C)cccc2C)s1,?,18.6%,-100.0*,1.3%,?,6.0
CCOC(=O)CSC1=NC(=O)/C(=C/c2ccc(OC)cc2)S1,?,-2.3%,-50.6*,0.3%,-8.3%,1.2
O=C(Nc1ccc(S(=O)(=O)N2CCCC2)cc1)C1CC(=O)N(CCc2ccc(F)cc2)C1 (stereo unspecified),0.2%,/,-9.0,-1.1%,i,-4.6
CCOC(=O)COc1ccc(Br)cc1/C=C/c1[nH]c(=O)[nH]c(=O)c1[N+](=O)[O-],-9.6%,81.0%,-58.7*,?,-6.6%,?
CCOC(=O)C(=Cc1ccc(N(C)C)cc1)C(=O)c1ccccc1,/,/,8.1,/,/,0.9
CCn1c(C)[n+](Cc2ccccc2)c2ccc(C(=O)OC)cc21,0.5%,1.26µM*,0.7,-17.3%,-0.8%,-18.9
O=C(Nc1nccs1)C1CC=CC2CCN(Cc3ccc(Cl)c(Cl)c3)C(=O)C21 (stereo unspecified),1.2%,/,/,/,/,/
COC(=O)Cc1c(C)c2cc3c(c(C)c2oc1=O)OCN(CCc1ccc(F)cc1)C3,8.7%,/,/,28.2µM*,-3.5%,0.6
COc1ccccc1CNC(=O)C1CCN(Cc2cc3ccccc3n2Cc2cccc(C)c2)CC1,31.5%,/,/,-9.2%,i,-7.9
Fc1ccccc1Cn1c2[n+](c3ccc(C(F)(F)F)cc31)CCCCC2,10.4%,8.2%,-5.6,-1.9%,9.6%,17.8
Cc1[nH]c2ccccc2c1/C=C/c1nc2ccccc2c(=O)[nH]1,58.9%,21.1%,-63.3*,-1.1%,2.1%,-7.6
O=C(Nc1cc(C(=O)N2CCCC2)ccc1N1CCCC1)c1ccccc1F,-3.4%,6.4%,/,-4.2%,-7.4%,1.1
Cc1cccc(C)c1-n1nnnc1C1(C)CN(S(C)(=O)=O)CC(=O)N1Cc1ccc(F)cc1 (stereo unspecified),/,/,/,/,/,3.4
O=C1/C(=C\c2cc(Cl)c(O)c(Cl)c2)SC(=S)N1Cc1ccccc1,?,/,-102.0*,-0.8%,-13.8%,3.2
O=C(NCCc1nc(-c2ccccc2)no1)c1ccccc1,5.4%,/,3.9,/,2.1%,-7.4
N#CC(C#N)=NNc1ccc2cn[nH]c2c1,/,6.9%[14.2 µM],-63.6*,/,/,-8.3
O=C1c2cccnc2C(Nc2cccc(F)c2)N1Cc1ccco1 (stereo unspecified),-2.8%,11.8%,-16.0,1.9%,-2.5%,-3.1
COc1ccc(/C=C2\CCC(C3CCCC3)C2=O)cc1Cn1cccn1 (stereo unspecified),-3.8%,6.6%,8.9,-9.6%,-7.3%,-0.7
CC(=O)c1ccc2noc(-c3ccc(C)cc3)c2c1,13.4%,28.8%,-1.9,-9.8%,-5.6%,-7.3
CC(C)CC1c2[nH]c3ccccc3c2CCN1C(=O)c1cnccn1 (stereo unspecified),6.6%,7.3%,-0.9,-4.5%,-1.2%,0.2
CCOc1c2ccc(C(=O)N[C@H](C)C3CCCCC3)cc2nn1CC,-3.6%,6.9%,-4.0,0.891µM*,-6.9%,-1.9
